# Compound activity deposited in PubChem BioAssay by National Center for Advancing Translational Sciences (NCATS).
# Hits are enriched below; roughly 2.5% of the tested compounds scored in any of these assays.
# Cruzain noTriton = cruzain (T. cruzi) inhibition without detergent; AID 1476; actives 2.3% (n = 200,000); Potency, µM, without a hit: max response, negative = inhibition, actives largely listed as inhibitors; purified cruzain, Z-FR-AMC fluorescence, no detergent;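 also: plate controls were enzyme without inhibitor for no effect and buffer without enzyme for full effect; nearly all actives have a fitted effect of over 40% in size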
# Target sequence (P25779 123-467 limits assumed): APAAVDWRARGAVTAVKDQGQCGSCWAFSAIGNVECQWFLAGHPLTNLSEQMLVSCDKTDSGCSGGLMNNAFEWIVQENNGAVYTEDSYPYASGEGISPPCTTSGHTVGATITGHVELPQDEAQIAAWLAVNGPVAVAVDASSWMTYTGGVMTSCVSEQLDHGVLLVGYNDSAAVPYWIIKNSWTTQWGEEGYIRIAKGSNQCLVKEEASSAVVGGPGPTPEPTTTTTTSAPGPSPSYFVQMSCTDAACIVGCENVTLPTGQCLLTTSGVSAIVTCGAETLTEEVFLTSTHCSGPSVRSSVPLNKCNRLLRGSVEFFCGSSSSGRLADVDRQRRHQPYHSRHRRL
#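 Purified cruzain at 1.5 nM, pre-incubated 15 min with compound at room temperature in 100 mM sodium acetate pH 5.5, 5 mM DTT, 0.00005% Triton X-100. Reaction started with 2 uM Z-FR-AMC; AMC fluorescence increase over 60 s gives rate.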
# Cruzain Triton = inhibitors of Trypanosoma cruzi cruzain with detergent. Potency, µM, for the others: max response, negative = inhibition, actives largely listed as inhibitors. actives 0.43% (n = 200,000). P25779. purified cruzain, Z-FR-AMC fluorescence, 0.01% Triton;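 also: plate controls were neutral wells for no effect and buffer without enzyme for full effect; nearly all actives have a fitted effect of over 40% in size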
#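 Enzyme 1.5 nM, Z-FR-AMC 2 uM, NaOAc 100 mM pH 5.5, DTT 5 mM, Triton X-100 0.01%; 15 min RT compound preincubation; kinetic ex360/em450, 60 s delta.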
# Numbers without * were called inactive; ? = inconclusive. Calls follow the shape of the dose curve; as a rule, active = well fitted curve in the direction sought with a large enough effect; inconclusive = small, poorly fitted or top-dose-only effect, or another doubt; inactive = no such curve, though single readings can be large; an effect the other way counts as inactive or inconclusive. Potency is read from the fitted curve at half-maximal effect.
SMILES,Cruzain noTriton,Cruzain Triton
c1ccc(-c2nnc(CSc3nc4ccccc4[nH]3)o2)cc1,13µM*,-25%
CCOC(=O)c1c(NC(=O)CSc2c[nH]c3ccccc23)sc2c1CCCC2,25µM*,-1%
Cc1cccc(CSc2nc3c([nH]c4ccccc43)c(=O)n2C)c1,-15%,0%
c1cc2c3c(c1)c1c(n3CCNC2)CCCC1,6%,-6%
CSc1nc(N)nc(SCC(=O)C23CC4CC(CC(C4)C2)C3)c1C#N,-16%,-4%
Cc1ccc2c(c1)N(C(=O)Nc1cccc(C)c1C)CCO2,7%,-4%
COc1cc(OC)cc(-c2nc3ccccc3c(=O)n2OC(=O)c2ccccc2C)c1,-4%,-5%
CCOC(=O)CNCCC(=O)c1ccc(Br)cc1,10µM*,25µM*
CCc1cccc(C)c1NC(=O)C(C)Sc1nc2c(c(=O)[nH]1)CCCC2 (configuration not stated),-1%,3%
CC1=C2C(=O)[C@@H]3[C@@H](CC=C4C[C@@H](O)CC[C@@]43C)[C@H]2CC[C@@]12O[C@H]1C[C@H](C)CN[C@H]1[C@@H]2C,-4%,-5%
O=C(c1cc(C(=O)NCc2ccc(Cl)cc2)c(=O)n(Cc2ccc(Cl)cc2)c1)c1cc(F)ccc1O,16µM*,-4%
CCc1ccc(NC(=O)CSc2nc3n[nH]c(C)c3c(=N)n2-c2cccc(OC)c2)cc1,13µM*,-12%
COc1cc(NS(=O)(=O)c2ccc(NS(=O)(=O)c3ccccc3)cc2)nc(OC)n1,-3%,-2%
Cc1nc(NC(=O)c2ccccc2)sc1-c1csc(N)n1,-14%,-9%
CCc1cc2cc(C)ccc2nc1SCC(=O)Nc1cc(C)on1,-12%,2%
CCc1nnc(NC(=O)c2ccc(S(=O)(=O)N3CCc4ccccc4C3)cc2)s1,?,4%
Cc1cc(C)cc(NC(=O)C2CC(=O)N(c3ccccc3)C2)c1 (configuration not stated),1%,-3%
CC(C)CC(NC(=O)C(Cc1ccc(OCc2ccccc2)cc1)NC(=O)OC(C)(C)C)C(N)=O (configuration not stated),-2%,-1%
O=c1cc(O)cc(/C=C/c2ccc(O)c(O)c2)o1,-7%,-4%
O=[N+]([O-])c1ccc2c(c1)c(S(=O)(=O)O)cc1nonc12,4%,15%
Cc1ccc(C2c3[nH]c4ccccc4c3CCN2C(=O)Nc2ccc(C)c(C)c2)cc1 (configuration not stated),?,1%
CC1(c2ccc(Cl)cc2)CC(C)(C)N(C(=O)c2ccccc2)c2ccccc21 (configuration not stated),?,-3%
CC(=O)N1CCN(c2ccccc2NC(=O)c2cc(Br)ccc2Cl)CC1,3%,-2%
Cc1ccc(NC(=O)C2CCN(S(=O)(=O)c3ccc4c(c3)CCCC(=O)N4)CC2)c(Cl)c1,-3%,-3%
O=C(CC(C(=O)O)c1ccccc1)Nc1cccc2ccccc12 (configuration not stated),-3%,1%
SMILES,Cruzain noTriton,Cruzain Triton
CCCCOc1ccc(CNC(=O)c2ccc(NC(=O)N3CCSc4ncccc43)cc2)cc1,?,-12%
Nc1nnnn1/N=C/c1ccccc1OCc1ccc(Cl)cc1,-28%,-5%
Cc1ccccc1-c1nc(CS(=O)(=O)CC(=O)Nc2cccc(C(F)(F)F)c2)c(C)o1,-1%,-13%
CCCc1nn2c(=O)cc(COC(=O)c3cccs3)nc2s1,-12%,5%
O=C(Cc1cccc2ccccc12)Nc1nnc(-c2cccc([N+](=O)[O-])c2)s1,25µM*,0%
Cc1cccc(C)c1NC(=O)c1nc(S(C)(=O)=O)ncc1N(Cc1ccc(F)cc1)Cc1ccco1,-6%,-5%
CN(C)c1ccc(NC(=O)c2sc(SCC(=O)Nc3nccs3)nc2N)cc1,?,-7%
COc1ccccc1C(=O)Nc1ccc(S(=O)(=O)Nc2nc(C)cc(C)n2)cc1,-1%,-4%
COCCCNC(=O)N1CCN(c2nnc(C)c3c(C)n(-c4ccc(Cl)cc4)nc23)CC1,-5%,-2%
Nc1nc(N)c(CCCCc2ccccc2)c(N)n1,-6%,6%
CCOc1cc(-c2nc(-c3ccc(-c4ccccc4)nc3OCC)no2)cc(OCC)c1OCC,-2%,-1%
CCOC(=O)c1ccccc1NC(=O)CCc1nc(-c2ccc(C)cc2)no1,5%,-5%
COc1cccc(-c2nn3c(-c4ccccn4)nnc3s2)c1,1%,-2%
CCOc1ccc(C(c2c(O)cc(C)n(CCOC)c2=O)N2CCN(c3ccccc3F)CC2)cc1 (configuration not stated),?,1%
CCOc1ccc(NCc2nnc(SCC(=O)Nc3nc(-c4ccccc4)cs3)n2-c2ccccc2)cc1,25µM*,1%
O=C(c1cn(CCOc2ccccc2F)c2ccccc12)C1CCCCC1,-7%,-8%
O=C(Nc1ccccc1)c1cc2ccccc2o1,-4%,-2%
CCOC(=O)c1cccc(NC(=O)CCn2nc(C)c3c(C)n(-c4ccccc4)nc3c2=O)c1,-5%,-2%
COc1ccccc1NC(=O)CSc1nc2ccccc2c(=O)n1CCC(=O)NC1CCCCC1,-8%,1%
Cc1ccccc1OCc1nc(-c2ccc(NC(=O)c3ccc4c(c3)OCO4)cc2)no1,13µM*,3%
Cc1ccc(N2CCN(S(=O)(=O)c3cc(C(=O)Nc4cc(Cl)cc(Cl)c4)ccc3F)CC2C)cc1 (configuration not stated),2.5µM*,1%
Cc1ccc(NC(=S)N(Cc2cccs2)Cc2cc3cc(C)ccc3[nH]c2=O)cc1,16µM*,-6%
c1ccc(-c2ccc(N3CCCC4(CCNCC4)C3)cc2)cc1,32µM*,-3%
CCOc1ccc(NC(=O)Cn2c(=O)n(Cc3nc(-c4ccccc4)no3)c(=O)c3cc4c(cc32)OCO4)cc1,-17%,-2%
COc1ccccc1Nc1sc(C(=O)c2ccc(C)cc2C)c(N)c1S(=O)(=O)c1ccccc1,7.9µM*,-1%
SMILES,Cruzain noTriton,Cruzain Triton
Nc1c(N=Nc2ccc(-c3ccc(N=Nc4cc(S(=O)(=O)O)c5ccccc5c4N)cc3)cc2)cc(S(=O)(=O)O)c2ccccc12,?,2.8µM*
Cc1cccc(S(=O)(=O)N2CN(Cc3ccco3)c3nc4ccccc4nc32)c1,25µM*,-8%
Cc1nc(-c2ccccc2)sc1CCNC(=O)C(=O)Nc1ccc2c(c1)OCO2,-6%,2%
O=C(/C=C1\SC(=O)N(CC(=O)Nc2ccc(F)cc2)C1=O)Nc1ccc(Cl)cc1,25µM*,-1%
CC(=O)c1ccc(-c2cccc(-c3cc(=O)oc4ccc(C(C)(C)C)cc34)c2)cc1,28µM*,-1%
O=C(Nc1cc(-c2nc3ccccc3s2)ccc1Cl)c1ccc2c(c1)OCO2,?,5%
Nc1ccc(-c2nc3ccc(-c4nc5ccc(N)cc5[nH]4)cc3[nH]2)cc1,25µM*,14µM*
FC(F)(F)c1cnc(-c2cnc3c(-c4ccc(Cl)cc4)cnn3c2)c(Cl)c1,10µM*,5%
CCOc1ccc(C(=O)NCC(=O)OCC(=O)Nc2ccccc2OCC)cc1,-7%,-26%
CCCC(=O)NCCc1nc2ccccc2n1CCC,?,1%
CC(NC(=O)c1ccccc1)(C(=O)O)C(=O)O,8%,1%
CCCOc1ccc(C2C(=O)N(C3CCC(C)CC3)CC(=O)N2CCc2ccccc2)cc1OC (configuration not stated),-10%,5%
O=C1NC(=S)S/C1=C\c1ccc(SCc2ccco2)o1,?,16µM*
O=C(NNc1nc(-c2ccccc2)cs1)c1ccccc1,?,-1%
Cc1ccc(N=Cc2c(O)n(-c3cc(Cl)ccc3N3CCOCC3)c(=O)c3ccccc23)cc1C,6.3µM*,-1%
O=[N+]([O-])c1ccc(N/N=C/c2cn(Cc3ccc(F)cc3)c3ccccc23)nc1,7.9µM*,-9%
CCN(CC)CCSc1nnc2c3cc(F)ccc3n(CC)c2n1,25µM*,25µM*
